Targets include RELARELA (p65 homodimer) (Homo sapiens, UniProt Q04206 1-307); p50p50 homodimer (Homo sapiens, UniProt P19838 7-356); RELB subunit;p50 subunit (Homo sapiens;Homo sapiens, UniProt Q01201;P19838 120-401;7-356).
What all share (test): protein binding microarray; high values mean tight binding
Common to all, as to conditions: dsDNA, one strand shown

A further test addresses T1, p52p52 homodimer (Homo sapiens, UniProt Q00653 4-332).
T1 sequence: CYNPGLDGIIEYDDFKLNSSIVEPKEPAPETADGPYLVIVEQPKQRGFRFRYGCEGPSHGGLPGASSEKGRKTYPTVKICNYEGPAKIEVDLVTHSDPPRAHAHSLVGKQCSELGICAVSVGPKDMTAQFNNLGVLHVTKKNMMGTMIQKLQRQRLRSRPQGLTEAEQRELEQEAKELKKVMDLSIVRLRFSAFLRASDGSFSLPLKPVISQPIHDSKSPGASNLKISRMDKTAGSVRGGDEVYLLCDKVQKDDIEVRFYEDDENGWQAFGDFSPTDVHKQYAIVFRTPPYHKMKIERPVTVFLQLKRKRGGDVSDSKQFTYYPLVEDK

In test [1] the target is RELA (p65) subunit of heterodimer;p50 subunit (Homo sapiens;Homo sapiens, UniProt Q04206;P19838 1-307;7-356).
In test [2] the target is RELA (p65) subunit of heterodimer;p52 subunit (Homo sapiens;Homo sapiens, UniProt Q04206;Q00653 1-307;4-332).
For another test, the target named is T2, RELB subunit;p52 subunit (Homo sapiens;Homo sapiens, UniProt Q01201;Q00653 120-401;4-332).
T2 sequence 1: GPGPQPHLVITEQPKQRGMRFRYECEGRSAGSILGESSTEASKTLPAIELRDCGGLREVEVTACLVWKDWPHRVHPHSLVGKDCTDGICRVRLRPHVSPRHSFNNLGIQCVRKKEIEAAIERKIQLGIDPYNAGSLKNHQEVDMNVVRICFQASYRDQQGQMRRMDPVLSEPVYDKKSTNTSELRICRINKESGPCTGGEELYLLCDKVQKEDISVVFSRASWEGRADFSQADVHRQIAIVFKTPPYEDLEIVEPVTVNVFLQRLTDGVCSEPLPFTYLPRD
T2 sequence 2: T1 sequence

Test [3] concerns the target C-Rel subunit;p50 subunit (Homo sapiens;Homo sapiens, UniProt Q04864;P19838 1-285;7-356).
For test [4], the target named is T3, C-Rel subunit;p52 subunit (Homo sapiens;Homo sapiens, UniProt Q04864;Q00653 1-285;4-332).
T3 sequence 1: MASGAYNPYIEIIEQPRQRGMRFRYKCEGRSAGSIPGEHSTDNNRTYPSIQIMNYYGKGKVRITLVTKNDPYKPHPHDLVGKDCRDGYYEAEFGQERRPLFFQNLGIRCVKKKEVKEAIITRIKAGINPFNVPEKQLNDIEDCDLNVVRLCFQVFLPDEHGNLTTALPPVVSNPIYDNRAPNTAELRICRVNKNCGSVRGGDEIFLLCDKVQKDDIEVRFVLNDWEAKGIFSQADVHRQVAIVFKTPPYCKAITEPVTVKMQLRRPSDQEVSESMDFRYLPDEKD
T3 sequence 2: T1 sequence

Binding signal data for 15 sequences are collected here from publication PMC3218832.

Chain of p50p50 homodimer (P19838 7-356): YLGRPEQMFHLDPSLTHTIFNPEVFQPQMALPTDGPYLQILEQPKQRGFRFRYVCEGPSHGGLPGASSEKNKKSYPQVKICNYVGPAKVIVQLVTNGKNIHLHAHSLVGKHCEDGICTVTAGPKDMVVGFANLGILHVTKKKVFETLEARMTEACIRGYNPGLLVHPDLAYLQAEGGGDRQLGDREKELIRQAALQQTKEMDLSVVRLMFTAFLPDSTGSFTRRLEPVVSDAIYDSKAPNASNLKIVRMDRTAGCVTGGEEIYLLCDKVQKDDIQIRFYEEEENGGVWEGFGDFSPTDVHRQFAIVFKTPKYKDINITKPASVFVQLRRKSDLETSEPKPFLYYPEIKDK
Chain of RELARELA (p65 homodimer) (Q04206 1-307): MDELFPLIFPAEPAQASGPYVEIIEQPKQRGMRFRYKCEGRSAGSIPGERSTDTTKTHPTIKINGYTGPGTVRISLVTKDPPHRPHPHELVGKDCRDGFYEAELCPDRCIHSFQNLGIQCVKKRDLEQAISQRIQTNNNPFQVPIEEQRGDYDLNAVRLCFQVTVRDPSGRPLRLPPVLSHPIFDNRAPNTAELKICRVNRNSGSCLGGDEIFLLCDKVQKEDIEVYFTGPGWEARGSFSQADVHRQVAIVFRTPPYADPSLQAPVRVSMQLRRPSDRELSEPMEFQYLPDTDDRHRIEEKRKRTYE
Chain of RELA (p65) subunit of heterodimer;p50 subunit (Q04206 1-307, chain 1 of 2): as the sequence (Q04206 1-307) above
Chain of RELA (p65) subunit of heterodimer;p50 subunit (P19838 7-356, chain 2 of 2): as the sequence (P19838 7-356) above

On to CAGTTACCCCC, for which the binding signal stood at 0.379 z-score with RELARELA (p65 homodimer); 1.11 z-score with p50p50 homodimer; 0.638 z-score with p52p52 homodimer; 0.953 z-score in test [1]; 0.838 z-score in [2]; 1.01 z-score with RELB subunit;p50 subunit. The binding signal in the test with RELB subunit;p52 subunit came to 1.4 z-score; in test [3], 1.01 z-score; in [4], 0.788 z-score.

AAATGGACCCC: the binding signal with RELARELA (p65 homodimer) was -0.781 z-score; with p50p50 homodimer, -0.458 z-score; in the test with p52p52 homodimer, -0.348 z-score; in [1], -0.532 z-score; in [2] it was -0.428 z-score; with RELB subunit;p50 subunit, -0.448 z-score. Besides, the binding signal in the test with RELB subunit;p52 subunit was -0.0987 z-score; in test [3], -0.615 z-score; in [4], -0.473 z-score.

GAAGTGGCCCC: the binding signal in the test with RELARELA (p65 homodimer) was -1.02 z-score; with p50p50 homodimer it was -0.225 z-score; with p52p52 homodimer it was -0.401 z-score; in [1], -0.503 z-score; in [2], -0.265 z-score; in the test with RELB subunit;p50 subunit, -0.183 z-score. Further, the results for the binding signal (in the test with RELB subunit;p52 subunit; in [3]; in test [4]) were -0.112 z-score, -0.347 z-score and -0.316 z-score, respectively.

For the sequence GGAAGCCTCCC, the binding signal with RELARELA (p65 homodimer) was -0.446 z-score; with p50p50 homodimer it was -1.14 z-score; with p52p52 homodimer, -0.595 z-score; in [1], -0.524 z-score; in test [2], -0.721 z-score; in the test with RELB subunit;p50 subunit, -0.789 z-score. Also, the figures for the binding signal (in the test with RELB subunit;p52 subunit; in test [3]; in test [4]) were -0.717 z-score, -0.888 z-score and -0.726 z-score, respectively.

As to AAATAAACCCT, the binding signal was -0.478 z-score with RELARELA (p65 homodimer); 0.0209 z-score with p50p50 homodimer; 0.172 z-score with p52p52 homodimer; -0.112 z-score in test [1]; 0.045 z-score in test [2]; -0.326 z-score in the test with RELB subunit;p50 subunit. Further, the binding signal with RELB subunit;p52 subunit was -0.0813 z-score; in test [3] it was -0.324 z-score; in test [4], -0.00628 z-score.

In the case of CAGGGCTCCCT, the binding signal with RELARELA (p65 homodimer) was -0.815 z-score; with p50p50 homodimer it was -0.631 z-score; with p52p52 homodimer it was -0.475 z-score; in test [1], -0.698 z-score; in test [2], -0.717 z-score; in the test with RELB subunit;p50 subunit, -0.43 z-score. Further, the binding signal is -0.477 z-score with RELB subunit;p52 subunit, -0.901 z-score in test [3] and -0.708 z-score in test [4].

In the case of CAGTAGGTCCC, the binding signal in the test with RELARELA (p65 homodimer) was 0.28 z-score; with p50p50 homodimer, -0.303 z-score; with p52p52 homodimer it was -0.0746 z-score; in [1] it was -0.34 z-score; in test [2], -0.347 z-score; with RELB subunit;p50 subunit it was 0.0687 z-score. The binding signal was -0.117 z-score with RELB subunit;p52 subunit, -0.43 z-score in test [3] and -0.438 z-score in test [4].

GGAAGTTTCCC: the binding signal with RELARELA (p65 homodimer) stood at 2.98 z-score; in the test with p50p50 homodimer, 0.874 z-score; with p52p52 homodimer it was 1.24 z-score; in test [1] it was 1.47 z-score; in test [2], 1.22 z-score; with RELB subunit;p50 subunit, 0.959 z-score. Further, the binding signal turned out to be 1.03 z-score in the test with RELB subunit;p52 subunit, 1.36 z-score in [3] and 1.15 z-score in test [4].

With GAAATTGCCCT, the binding signal with RELARELA (p65 homodimer) is 0.612 z-score; with p50p50 homodimer, -0.312 z-score; with p52p52 homodimer it was -0.333 z-score; in test [1], 0.0283 z-score; in [2] it was -0.203 z-score; in the test with RELB subunit;p50 subunit, -0.547 z-score. Moreover, the values for the binding signal (with RELB subunit;p52 subunit; in test [3]; in test [4]) were -0.476 z-score, 0.175 z-score and -0.0915 z-score, respectively.

Take CGGGTAGTCCC: the binding signal with RELARELA (p65 homodimer) stood at 1.24 z-score; with p50p50 homodimer, 0.936 z-score; with p52p52 homodimer it was 1.66 z-score; in test [1] it was 1.36 z-score; in [2] it was 1.23 z-score; with RELB subunit;p50 subunit, 0.735 z-score. The values for the binding signal (with RELB subunit;p52 subunit; in test [3]; in test [4]) were 1.17 z-score, 1.09 z-score and 1.5 z-score, respectively.

On to AGGATGTTCCC, for which the binding signal in the test with RELARELA (p65 homodimer) is 0.975 z-score; with p50p50 homodimer, -0.225 z-score; in the test with p52p52 homodimer it was -0.143 z-score; in [1] it was 0.237 z-score; in [2], 0.0834 z-score; with RELB subunit;p50 subunit, -0.426 z-score. The binding signal in the test with RELB subunit;p52 subunit was -0.342 z-score; in test [3], 0.00777 z-score; in [4], -0.0123 z-score.

On to CGGTGTACCCT, for which the binding signal in the test with RELARELA (p65 homodimer) is -0.287 z-score; with p50p50 homodimer, -0.0219 z-score; with p52p52 homodimer it was 0.0503 z-score; in test [1], -0.317 z-score; in test [2], -0.282 z-score; with RELB subunit;p50 subunit it was -0.0463 z-score. The binding signal was -0.155 z-score in the test with RELB subunit;p52 subunit, -0.172 z-score in test [3] and -0.317 z-score in test [4].

Consider AGGATCTCCCC, for which the binding signal with RELARELA (p65 homodimer) came to 0.594 z-score; with p50p50 homodimer, 1.02 z-score; with p52p52 homodimer it was 0.969 z-score; in test [1], 1.28 z-score; in test [2] it was 1.04 z-score; in the test with RELB subunit;p50 subunit, 1.22 z-score. The binding signal with RELB subunit;p52 subunit was 0.999 z-score; in test [3], 0.853 z-score; in [4] it was 0.953 z-score.

For the sequence CGATGCTCCCC, the binding signal was 0.0266 z-score with RELARELA (p65 homodimer); -0.0437 z-score with p50p50 homodimer; -0.125 z-score with p52p52 homodimer; -0.0461 z-score in [1]; -0.196 z-score in test [2]; 0.111 z-score with RELB subunit;p50 subunit. In addition, the binding signal with RELB subunit;p52 subunit is 0.0431 z-score; in test [3], 0.0174 z-score; in [4], -0.273 z-score.

As for AGGTGGTCCCT, the binding signal was -0.0291 z-score with RELARELA (p65 homodimer); 0.913 z-score with p50p50 homodimer; 0.63 z-score with p52p52 homodimer; 0.18 z-score in test [1]; 0.558 z-score in test [2]; 0.666 z-score in the test with RELB subunit;p50 subunit. The binding signal in the test with RELB subunit;p52 subunit came to 0.659 z-score; in test [3], 0.227 z-score; in test [4], 0.391 z-score.
